# Reference: ChEMBL document CHEMBL4513216, “Probing the Open Global Health Chemical Diversity Library for Multistage-Active Starting Points for Next-Generation Antimalarials” (ACS Infect Dis, 2020)
# Out of some 69,000 compounds screened, about 8,600 (12%) showed an effect of 50% or more. The sample as a whole holds a higher share of strong results than the screen did.
# Test system: Plasmodium berghei
# Test: Screen against P. berghei liver stage (PbLuc), transformed with Luciferase, at 10uM
# Assay type: functional, HepG2
# Details: tested at 10 uM
row,Compound,INHIBITION [%]
1,COCc1noc(Cc2c(C)nn(C)c2C)n1,28.5
2,CNc1nc(CNC(=O)Nc2cccc(C(C)OC)c2)cs1 (stereo not given),13.957
3,CN(C)C(=O)N[C@H]1CN(C2CCOCC2)[C@@H]2CCCO[C@H]12,43.8
4,CC(O)CN1CCC(CN(C)CC(=O)NC2CCOCC2)CC1 (stereo not given),-8.31
5,CN(Cc1ccco1)[C@@H]1CN(Cc2ccc(F)cc2)[C@@H]2CCCO[C@H]12,81.2
6,Cc1ccc(-c2c(C(=O)NC3CCN(C)CC3)csc2C)cc1,68.4
7,CCc1nc(CSCc2csc(CS(C)(=O)=O)n2)cs1,-29.2
8,c1ccc(Cc2nnc(CN3CCc4cncnc4C3)o2)cc1,-31.3
9,CCOCc1nc(-c2cccc(OC)c2OC)n(C2CCN(C)CC2)n1,21.2
10,CC(NC1CCN(CC(=O)N(C)C)CC1)c1cnn(C(C)C)c1 (stereo not given),19.8
11,COc1ccc(S(=O)(=O)N2CCN(C)c3ncccc3C2)cc1,42.1
12,Cc1ccc(C(=O)N(C)Cc2ccc(Br)s2)c(=O)[nH]1,37.4
13,CCCOc1ccc(CNC2CCCc3c2cnn3CC)cc1OC (stereo not given),52
14,O=C(NCc1nnc2n1CCC2)c1cn(-c2ccccc2)nn1,13.6
15,Cc1cnn(CC2CCCN2C(=O)CCc2c(C)noc2C)c1 (stereo not given),17.3
16,Cc1ccc(CN2C[C@@H]3[C@@H](C(=O)NCC4CC4)CCS(=O)(=O)[C@@H]3C2)cc1,-21.1
17,CC(C)CNC(=O)c1cc(C2CC2)nc2c1c(C1CCCN1)nn2C (stereo not given),30
18,Cn1nc(C(=O)NCc2ccc(F)cc2)c2c1CCS(=O)(=O)C2,21.7
19,Cc1ccccc1-n1nccc1NC(=O)CCOC(C)C,43.8
20,CCn1cc(CN2CCCC(CO)(CCc3ccccc3)C2)c(C)n1 (stereo not given),53.1
21,CCOC(=O)C1(Cc2cccc(OC)c2)CCCN(Cc2ncc[nH]2)C1 (stereo not given),41.2
22,Cc1cc(C(=O)NCc2ccnc(OCC(F)(F)F)c2)no1,-10.45
23,O=S(=O)(C1CC1)N1CCC[C@]2(C[C@@H](Oc3ccccn3)CO2)C1,-49.7
24,Cc1ccc(C(CNCC2CC2)N2CCOCC2)s1 (stereo not given),-23.2
25,O=C(O)c1cn(CC2CCCN(c3ccc4ccccc4n3)C2)nn1 (stereo not given),46.6
26,COc1ccc(-c2cc(C3CC3)c(C#N)c(N)n2)cc1F,-60.9
27,COc1ccnc(N2CCN(C(=O)c3cccc(C#N)c3)CC2)n1,18.2

row,Compound,INHIBITION [%]
1,CCN1C[C@H]2[C@@H](C1)N(S(=O)(=O)c1ccccc1F)CC[C@H]2OC,32.2
2,CCS(=O)(=O)N1CCOC2(CCCN(c3ccc(C)nn3)C2)C1 (stereo not given),5.65
3,CN(CC(O)COc1ccc(C(F)(F)F)cc1)C(=O)Nc1nncs1 (stereo not given),-0.87
4,COc1ccc(CN2C[C@H](N3CCCC3=O)[C@@H]3OCCC[C@@H]32)cc1,48.2
5,CC(NC(=O)NCc1ccc(Cl)s1)c1ccccn1 (stereo not given),17.7
6,Cc1nnc(C(C)NCC2(c3ccc(F)cc3)CCCCC2)o1 (stereo not given),-14.6
7,Cc1nn(C)c2nc(C(C)C)cc(C(=O)Nc3n[nH]c(C4CC4)n3)c12,45.3
8,CNC(=O)[C@H]1C[C@@H]2CCN(c3nnc(C)s3)C[C@@H]2O1,21.8
9,O=S(=O)(c1ccc(Cl)cc1)N1CCN(CCCn2ccnc2)CC1,76.7
10,CN1CC(c2ccccc2)CC12CCN(C(=O)c1ccc(Cl)cc1)CC2 (stereo not given),37.6
11,Cc1nc(C)n(CC(=O)N2CCCC(c3nc(C)n4c(C)csc34)C2)n1 (stereo not given),8.12
12,Cc1ccc(-c2cc(C(=O)NCCN3CCCS3(=O)=O)[nH]n2)o1,-7.25
13,Cc1ccc(CN2Cc3nnn(C)c3C(COCC(=O)N(C)C)C2)s1 (stereo not given),42.1
14,COc1ccc(C2(NC(=O)c3ccc(=O)n(C)n3)CCCC2)cc1,17.7
15,O=C(Cn1ccnc1)N1C[C@@H]2CC[C@H](Oc3ccc(Cl)cc3)[C@@H]2C1,56
16,COc1ccc(C(C)N(C)Cc2nc3c(cnn3C)c(=O)[nH]2)cc1 (stereo not given),0.7
17,O=C(CNc1cc(-n2cnnn2)ccc1F)Nc1ccccc1Cl,41.4
18,COc1ccc(C)cc1CN1CCCC1c1noc(C2CC2)n1 (stereo not given),80.3
19,c1ccc(CCCC2CN(Cc3ncc[nH]3)CCO2)cc1 (stereo not given),28.5
20,CCN(CC)CCNC(=O)c1cnc(C(C)(C)C)s1,4.88
21,O=C(O)c1cc(-c2ccccc2)ns1,45.9
22,O=c1c(NCCOCCO)c(N2CCN(c3ccccc3)CC2)c1=O,6.34
23,COc1ccc(Cc2noc(-c3ccc(NC(C)CO)nc3)n2)cc1 (stereo not given),52.2
24,CC(C)[C@@H]1CN(c2ncc(F)cn2)C[C@H]1NS(=O)(=O)N(C)C,41.7
25,CCc1cnc(C)nc1N1CCS(=O)(=O)CC1,57.3
26,Cc1ccc2oc(CNC(C)c3nnc4n3CCCC4)cc2c1 (stereo not given),50.1
27,COc1ccc(COCC(=O)N2CCC(c3nncn3C)CC2)cc1,39.2

row,Compound,INHIBITION [%]
1,COCCN(Cc1ccoc1)S(=O)(=O)c1ccc(OC)c(Cl)c1,25.4
2,Cc1cc(CC(C)NC(=O)c2n[nH]c3c2CCC3)n[nH]1 (stereo not given),-56.2
3,COCCNC(=O)CN(C)Cc1ccc(F)cc1Cl,52.2
4,CCn1ccnc1CN1CCN(CC(O)c2ccco2)CC1 (stereo not given),10.55
5,c1nc(CN2CCC3(CC2)COCCN3CC2CC2)c[nH]1,-2.17
6,O=C(CN1CCCC1)N1CCCC1c1nc(O)cc(-c2ccccn2)n1 (stereo not given),-1.85
7,CCc1nn(-c2cc(Oc3cc(C)ccc3C)ncn2)c(N)c1C#N,57.8
8,Cc1ccc(CC(=O)N2CCOC(c3ncc(CN(C)C)[nH]3)C2)s1 (stereo not given),7.19
9,O=C(CCC1CCCO1)NCCN1CCCCC1 (stereo not given),52.2
10,CCCC(=O)Nc1cnn(CC(=O)Nc2ccc(SC)cc2)c1,14.3
11,Cn1c(C2CC2)nc2c1CCN(CC(=O)Nc1nncs1)C2,17
12,Cc1ccc(-c2cc(CNC(=O)NC3CCCCNC3=O)on2)cc1 (stereo not given),-22.1
13,CC(=O)N1Cc2ccccc2CC1C(=O)Nc1cc(C)ccn1 (stereo not given),56.5
14,CC(=O)N(C)Cc1cccc(NC(=O)CCCc2nc(C(C)C)no2)c1,-32.9
15,Cc1nc2oc(C(=O)N3CCCC3)c(N)c2c2c1CCCC2,16
16,Cc1noc(C)c1CN(Cc1ccccc1)C(C)CN1CCOCC1 (stereo not given),37.4
17,CCn1cc(C(=O)N2C[C@H]3CC(Oc4ccccc4)C[C@H]3C2)cn1 (stereo not given in full),-17.715
18,COc1cccc(CNc2cc(CO)ccc2Cl)c1,42.6
19,CC(C)CC(N)C1=NC(=C2N=CN=N2)NO1 (stereo not given),37.7
20,CN(c1ccncn1)C1CC2(CCN(C(=O)c3cccs3)C2)C1 (stereo not given),42.1
21,Cn1nc(C(=O)NCc2cccs2)c2c1CCS(=O)(=O)C2,23.4
22,CNS(=O)(=O)c1ccc(CNC(=O)N(C)CC(O)COC)cc1 (stereo not given),36.3
23,Fc1ccccc1Cc1noc(CN2CCC(C3CCCCC3)C2)n1 (stereo not given),49.9
24,CCOC(=O)c1nc(CC(=O)Nc2ccccc2)no1,45.5
25,c1cnc(N2CCC3(CC2)CN(CC2CC2)c2ccccc23)nc1,83.2
26,COc1ccc(-c2nnc(CNCCn3cc(C)cn3)o2)cc1,5.7
27,CS(=O)(=O)Cc1ccc(Cl)cc1NCc1ccccc1F,38

row,Compound,INHIBITION [%]
1,OC1CCN(C2CCN(Cc3cnc(-c4cccs4)nc3)CC2)CC1,25.1
2,OC(CNCCn1cccn1)c1cccc(Br)c1 (stereo not given),11.2
3,CNC(=O)c1cccnc1Oc1ccccc1,9.89
4,COCCO[C@H]1CCN(C(=O)c2ccoc2C)[C@H]1Cc1cnn(C)c1,14.1
5,O=C(O)c1nnn(-c2ccccc2)c1-c1ccncc1,54
6,CC(C)OC[C@H]1CCC[C@]12CN(S(=O)(=O)c1cccs1)CCO2,45.2
7,Cc1cc(C2CCCN(C(=O)COc3cc(C)on3)C2)n[nH]1 (stereo not given),-23.8
8,COCCN1CCCC2(CCN(c3ncnc(C)c3C)C2)C1=O (stereo not given),69.6
9,CC(C)NC(=O)[C@H](C)NC(=O)N1CCN(c2ccc(Cl)cc2)CC1,38.1
10,Cc1nc(CO[C@@H]2CN(Cc3cnn(C)c3)[C@@H]3COC[C@@H]32)cs1,50.1
11,CC(C)(C)CC(=O)N1CCCC2(CC(C(=O)Nc3ccccc3)=NO2)C1 (stereo not given),-32
12,C[C@H]1C[C@H]2CN(C(=O)CCc3ccccc3)CC[C@H]2O1,-19
13,CC(O)CN1CCC(=O)N(Cc2ccccc2)Cc2ccccc21 (stereo not given),28.3
14,Cc1cnc(N2CCC3(CC2)CC3CN(C)Cc2cccnc2)nc1 (stereo not given),71.6
15,CC1CCCCN1c1nc2c(c(=O)[nH]1)CCN(Cc1ccccc1F)C2 (stereo not given),72.3
16,Cc1nc(C)c(S(=O)(=O)NC(=O)c2ccoc2)s1,64.4
17,CS(=O)(=O)NC1CCN(C(=O)NCc2cc[nH]n2)CC1,8.64
18,COCC(=O)N1CCC(c2noc3nc(C)cc(C(F)(F)F)c23)CC1,15.4
19,CCc1csc(NC(=O)Nc2c(C)n[nH]c2C)n1,-1.79
20,COCC1CCN(C(=O)c2cn(Cc3ccccc3C(F)(F)F)nn2)C1 (stereo not given),-49.3
21,O=C(c1ccncc1)N1CCN(Cc2cccnc2)c2ncccc2C1,7.53
22,CC1(NC(=O)Cc2csc(NC(=O)c3ccccc3)n2)CCS(=O)(=O)C1 (stereo not given),-14.2
23,CCNC(=O)C1CCCN(c2ccc3ccc(F)cc3n2)C1 (stereo not given),20.8
24,Cc1occc1C(=O)N1CCO[C@H]2[C@@H](Oc3ccccn3)CC[C@@H]21,30.7
